Results taken from PubChem BioAssay (NCATS).
Inconclusive results are not listed. Unmarked numbers belong to inactive results. The source made the active and inactive calls. The call rests on the fitted dose curve; in most records, active means well fitted inhibition curve with a large enough effect; inconclusive means small, poorly fitted or top-dose-only effect; inactive means flat fitted curve, though single readings scatter.

system: NIH3T3; test: Cytotoxic Profiling of Annotated Libraries Using Quantitative High-Throughput Screening (AID 1296008); conditions: Five cell lines viability, CellTiter-Glo ATP luminescence, 48-72 h; max response: active compounds read low; further: nearly all actives have a fitted effect of over 60% in size
In short: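 Cells exposed to compounds for 48 or 72 hr at 37 degrees Celsius. Viability read as ATP-coupled luminescence with CellTiter-Glo after 10 min at room temperature.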
On the % scale 0 is the no-effect control and ±100 the full control effect; potency means the concentration at half of the fitted maximal effect.

Structure (SMILES) | Potency | outcome | max response [%]
Oc1ccc2c(-c3c(-c4ccccn4)nn4c3CCC4)ccnc2c1 | 13 µM (active) | – | –
C=C1C(=O)O[C@@H]2CC(C)=C([C@@H](C)CCCOC(C)=O)[C@@H](O)[C@H]12 | – | inactive | –
COC(=O)c1[nH]c(=O)c2ccccc2c1-c1ccc[nH]1 | – | inactive | –
C[C@@H]1O[C@@H](O[C@@H]2[C@@H](O)[C@H](O[C@H]3[C@H](O[C@H]4CC[C@@]5(C)C(CC[C@]6(C)C5CC=C5[C@@H]7CC(C)(C)CC[C@]7(C(=O)O[C@@H]7O[C@H](CO)[C@@H](O)[C@H](O)[C@H]7O)CC[C@]56C)C4(C)C)O[C@H](C(=O)O)[C@@H](O)[C@@H]3O)OC[C@H]2O)[C@H](O)[C@H](O)[C@H]1O (some centres undefined) | – | inactive | –
CC1(C)O[C@H]2CC(=O)OC[C@@]23C1=C(O)C(=O)[C@]1(C)C3CC[C@@]2(C)[C@H](c3ccoc3)OC(=O)[C@H]3O[C@]321 (some centres undefined) | – | inactive | –
CC1(C)CC[C@]2(C(=O)O)CC[C@]3(C)C(=CCC4[C@@]5(C)C[C@@H](O)[C@H](O)[C@@](C)(CO)C5CC[C@]43C)C2C1 (some centres undefined) | – | – | -3.06
C[C@@H]1O[C@@H](O[C@H]2[C@H](O[C@H]3[C@H](O[C@H]4CC[C@@]5(C)C(CC[C@]6(C)C5CC=C5[C@@H]7CC(C)(C)C[C@@H](O)[C@]7(C)CC[C@]56C)[C@@]4(C)CO)O[C@H](C(=O)O)[C@@H](O)[C@@H]3O)O[C@H](C(=O)O)[C@H](O)[C@@H]2O)[C@H](O)[C@H](O)[C@H]1O (some centres undefined) | – | inactive | –
Cc1sc(C)c(C(=O)NC2(c3ccc(C(=O)O)cc3)CC2)c1Cc1ccc(C(F)(F)F)cc1 | – | inactive | –
N#Cc1cccc(-c2nc(-c3cccnc3)no2)c1 | – | inactive | –
O=C(O)Cn1nnc(-c2ccc(CN(CCCCOc3ccc(CN4CCCC4)cc3)CCc3ccccc3)cc2)n1 | – | inactive | –
C/C(=C/CO)CC[C@H]1[C@]2(C)C[C@H](O)CC(C)(C)[C@H]2CC[C@]1(C)O | – | – | 3.86
O=C(/C=C/c1ccc(O)cc1)OCC1OC(O)C(OC2OC(CO)C(O)C(O)C2O)C(O)C1O (centres undefined) | – | – | 3.74
CC1(C)C(=O)CCC2(C)C1C(O)C=C1COC(=O)C12O (centres undefined) | – | – | -3.93
C=C(CCO)C(=O)OCC1OCC(OC(=O)C(=C)CCO[C@@H]2O[C@H](CO)[C@@H](O)[C@H](O)[C@H]2O)C(O)C1O (some centres undefined) | – | – | -5.54
CC1=C2C[C@H]3OC(=O)[C@H](O)[C@@]4(O)[C@@H](C)[C@@H](O)[C@H](O)C([C@@]2(C)[C@H](O)[C@@H](O)C1)[C@@]34C (some centres undefined) | – | – | 2.2
COc1ccnc2[nH]cc(C(=O)C(=O)N3CCN(C(=O)c4ccccc4)CC3C)c12 (centres undefined) | – | – | -4.76
OC[C@@]1(O)CO[C@@H](OC[C@H]2O[C@@H](OCc3ccccc3)[C@H](O)[C@@H](O)[C@@H]2O)[C@@H]1O | – | inactive | –
COc1ccc(/C=C/C(N)=O)cc1OC | – | – | 3.68
CC(=O)OC(C)C(C)(O)C(=O)O[C@@H]1CC[C@]2(C)CC(=O)C(=C(C)C)C[C@H]2[C@]1(C)OC(C)=O (some centres undefined) | – | – | -1.04
N[C@@H](CC(=O)Nc1ccc(Oc2cc(F)c(F)cc2Br)cc1)C(=O)O | – | – | 0.0129

Structure (SMILES) | Potency | outcome | max response [%]
CC(=O)OC1C(CO)OC(O[C@H]2[C@H](OC(=O)[C@]34CCC(C)(C)C[C@H]3C3=CCC5[C@@]6(C)CC[C@H](O[C@@H]7O[C@H](C(=O)O)[C@@H](O)[C@H](O[C@@H]8OC[C@@H](O)[C@H](O)[C@H]8O)[C@H]7O[C@@H]7O[C@H](CO)[C@H](O)[C@H](O)[C@H]7O)[C@@](C)(C=O)C6CC[C@@]5(C)[C@]3(C)C[C@H]4O)O[C@H](C)[C@H](OC3OC(C)C(OC4OCC(O)C(O)C4O)C(O)C3O)[C@@H]2O)C(O)C1O (some centres undefined) | – | inactive | –
O=C(Nc1ccccc1)Nc1ccc(-c2ccc(C(=O)C3CCCC3C(=O)O)cc2)cc1 (centres undefined) | – | inactive | –
Cn1c2ccc(NC(=O)c3ccccc3)cc2c(=O)n2nc(C(=O)O)cc12 | – | inactive | –
C[C@@H]1CCC2C(C)(C)[C@H](O)[C@H](O)C[C@]2(C)[C@@]12Cc1c(O)cc3c(c1O2)CN(CCCC(=O)O)C3=O (some centres undefined) | – | – | 4.1
CC(C)=CCC[C@@](C)(O)[C@H]1CC[C@]2(C)[C@@H]1[C@H](O)CC1[C@@]3(C)CC[C@H](O[C@@H]4O[C@H](CO)[C@@H](O)[C@H](O)[C@H]4O[C@@H]4O[C@H](CO)[C@@H](O)[C@H](O)[C@H]4O)C(C)(C)[C@@H]3CC[C@]12C (some centres undefined) | – | inactive | –
CC1(C)CC[C@]2(C(=O)O[C@@H]3O[C@H](CO)[C@@H](O)[C@H](O)[C@H]3O)CC[C@]3(C)C(=CCC4[C@@]5(C)CC[C@H](O[C@H]6O[C@H](CO)[C@@H](O)[C@H](O[C@@H]7O[C@H](CO)[C@@H](O)[C@H](O)[C@H]7O)[C@H]6O)C(C)(C)C5CC[C@]43C)[C@@H]2C1 (some centres undefined) | – | inactive | –
COC(=O)[C@H](Cc1cccc(C(=N)N)c1)[C@@H](C)NC(=O)c1ccc(-c2cc[n+]([O-])cc2)cc1 | – | – | 0.404
C[C@@H]1CC[C@]2(C(=O)O[C@@H]3O[C@H](CO[C@@H]4O[C@H](CO)[C@@H](O)[C@H](O)[C@H]4O)[C@@H](O)[C@H](O)[C@H]3O)CC[C@]3(C)C(=CCC4[C@@]5(C)CC[C@H](O)[C@](C)(C(=O)O)C5CC[C@]43C)[C@@H]2[C@]1(C)O (some centres undefined) | – | – | -11.7
O=C(OC[C@H]1O[C@H](O[C@]2(CO)O[C@H](CO)[C@@H](O)[C@@H]2O)[C@H](O)[C@@H](O)[C@@H]1O)c1ccc(O)cc1 | – | – | -10.5
CC12CC34CC(O)C5C(CO)(CO)CC(=O)CC5(C)C3CC1C2C4 (centres undefined) | – | – | 2.14
CC(C)[C@](O)(c1ccc2cc(OC(F)F)c(OC(F)F)cc2c1)c1cn[nH]n1 | – | – | 1.17
O=C(CCCCC1CCCCC1)N1CCC(c2cnc[nH]2)CC1 | – | inactive | –
CNC(C)C(=O)NC(C(=O)N1CCCC1C(=O)Nc1cccc2ncccc12)C(C)C (centres undefined) | – | inactive | –
C=C1CC[C@@]2(OC1)O[C@H]1CC3[C@@H]4CC=C5C[C@H](O[C@H]6OC[C@@H](O)C(O)[C@@H]6O[C@@H]6O[C@@H](C)[C@H](O)[C@@H](O[C@@H]7O[C@H](CO)[C@@H](O)[C@H](O)[C@H]7O)[C@H]6O)C[C@@H](O)[C@]5(C)C4CC[C@]3(C)[C@H]1[C@@H]2C (some centres undefined) | – | inactive | –
Cc1c(C)c(NCC(=O)N(C)C2CCN(Cc3ccc(C(N)=O)cc3)CC2)c(C)c(C)c1N | – | – | 2.96
CC1CCC2(C(=O)O)CCC3(C)C(=CCC4C5(C)CCC(O)C(C)(C(=O)O)C5CCC43C)C2C1(C)O (centres undefined) | – | inactive | –
C=C1C[C@]23C[C@H]1CC[C@H]2[C@]1(C)CC[C@H](O)[C@@](C)(C(=O)O)[C@H]1[C@@H]3C(=O)O | – | – | 2.39
COC(=O)C(CC1(OC(=O)C(C)C)c2ccccc2N2C(=O)C(C)(C)N(O)C21)n1cnc2ccccc2c1=O (centres undefined) | – | – | -14.6
C=C[C@H]1[C@H](O[C@@H]2O[C@H](CO)[C@@H](O)[C@H](OC(=O)/C=C/c3ccc(O)c(OC)c3)[C@H]2O)OC=C2C(=O)OCC[C@]21O | – | inactive | –
